{
  "source": "PubChem BioAssay AID602143",
  "about": "(Vanderbilt Specialized Chemistry Center, 2011)",
  "note": "Values without a mark were called inactive. The source made the active and inactive calls. No stated cut-off is given here; in the data, active means remaining activity below about 50%; inactive means the rest.",
  "data": [
    {"molecular_target": "Phospholipase D2 (Homo sapiens) (UniProt O14939)", "test": "PLD2 inhibitors in cells, cell-based, HEK293, single concentration (AID 602143);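 further: tested at 200 nM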", "conditions": "HEK293 cellular PLD2 activity, percent of control; stronger effect = lower value", "values": [
      {"smiles": "O=C(NCCN1CCC2(CC1)C(=O)NCN2c1ccccc1)c1ccc2cc(F)ccc2c1", "remaining activity": "68.8%"},
      {"smiles": "O=C(NCCN1CCC2(CC1)C(=O)NCN2c1ccc(Br)cc1)c1ccc(F)cc1", "remaining activity": "73.2%"},
      {"smiles": "O=C(CCN1CCC2(CC1)C(=O)NCN2c1ccccc1)Nc1ccc(F)cc1", "remaining activity": "119%"},
      {"smiles": "O=C1NCN(c2ccccc2)C12CCN(CCN1CCCC1)CC2", "remaining activity": "84.9%"},
      {"smiles": "C[C@@H](CN1CCC2(CC1)C(=O)NCN2c1ccc(F)c(F)c1)NC(=O)c1ccc(Cl)cc1", "remaining activity": "14.9% (active)"},
      {"smiles": "O=C(c1ccc2ccccc2c1)N1CC(N2CCC3(CC2)C(=O)NCN3c2ccccc2)C1", "remaining activity": "72.6%"},
      {"smiles": "Nc1cccc(Cl)c1C(=O)NCCN1CCC2(CC1)C(=O)NCN2c1ccccc1", "remaining activity": "100%"},
      {"smiles": "O=C(c1ccc(F)c(F)c1)N1CCC[C@@H]1CN1CCC2(CC1)C(=O)NCN2c1ccccc1", "remaining activity": "124%"},
      {"smiles": "C[C@H](CN1CCC2(CC1)C(=O)NCN2c1ccccc1)NC(=O)c1cc(Br)c(Br)o1", "remaining activity": "85.7%"},
      {"smiles": "O=C(C1C[C@H]1c1ccccc1)N1CC(N2CCC(n3c(=O)[nH]c4ccccc43)CC2)C1", "note": "(stereo not given in full)", "remaining activity": "87.7%"},
      {"smiles": "O=C(CN1CCC2(CC1)C(=O)NCN2c1ccccc1)c1ccccc1", "remaining activity": "106%"},
      {"smiles": "COc1cccc(C(=O)NCCN2CCC3(CC2)C(=O)NCN3c2ccccc2)n1", "remaining activity": "60.7%"},
      {"smiles": "CC(C)[C@@H](CN1CCC2(CC1)C(=O)NCN2c1ccccc1)NC(=O)c1ccc(Cl)cc1", "remaining activity": "59.4%"},
      {"smiles": "O=C(c1ccc2ccccc2c1)N1CC(N2CCC(n3c(=O)[nH]c4ccccc43)CC2)C1", "remaining activity": "64.3%"},
      {"smiles": "C[C@@H](CN1CCC2(CC1)C(=O)NCN2c1ccc(F)c(F)c1)NC(=O)c1ccc2ccccc2c1", "remaining activity": "51.2%"},
      {"smiles": "CC(C)[C@@H](CN1CCC2(CC1)C(=O)NCN2c1ccccc1)NC(=O)c1ccc2ccccc2c1", "remaining activity": "80.9%"},
      {"smiles": "C[C@H](N)CN1CCC2(CC1)C(=O)NCN2c1ccccc1", "note": "(tested in a mixture with another compound)", "remaining activity": "74.1%"},
      {"smiles": "Cc1ccccc1C(=O)N(CCN1CCC2(CC1)C(=O)NCN2c1cccc(F)c1)C(=O)c1ccccc1C", "remaining activity": "106%"},
      {"smiles": "O=C(NCCN1CCC2(CC1)C(=O)NCN2c1ccccc1)c1ncc(F)cc1F", "remaining activity": "52.8%"},
      {"smiles": "CN1CN(c2ccccc2)C2(CCN(CCNC(=O)c3ccc4ccccc4c3)CC2)C1=O", "remaining activity": "57.9%"},
      {"smiles": "O=C(NCCN1CCC2(CC1)C(=O)NCN2c1ccccc1)c1ccc2c(c1)C(=O)OC2=O", "remaining activity": "93.5%"},
      {"smiles": "O=C(CCN1CCC2(CC1)C(=O)NCN2c1ccccc1)Nc1cnc2ccccc2c1", "remaining activity": "104%"},
      {"smiles": "O=C(NCCN1CCC2(CC1)C(=O)NCN2c1ccccc1)c1cc2cccnc2s1", "remaining activity": "79.2%"},
      {"smiles": "O=C(NCCCCCCN1CCC2(CC1)C(=O)NCN2c1ccccc1)c1ccc2ccccc2c1", "remaining activity": "133%"},
      {"smiles": "O=C(NCCN1CCC2(CC1)C(=O)NCN2c1ccccc1)C1C[C@H]1c1ccccc1", "note": "(stereo not given in full)", "remaining activity": "98.4%"},
      {"smiles": "O=C(NCCN1CCC2(CC1)C(=O)NCN2c1ccc(F)c(F)c1)c1ccc2ccccc2c1", "remaining activity": "40.1% (active)"},
      {"smiles": "O=C(NCCN1CCC2(CC1)C(=O)NCN2c1ccccc1)c1cc2ccccc2s1", "remaining activity": "10.3% (active)"},
      {"smiles": "CC(C)[C@@H](CN1CCC2(CC1)C(=O)NCN2c1ccccc1)NC(=O)c1ccc(F)cc1", "remaining activity": "74.9%"},
      {"smiles": "CC(C)[C@@H](CN1CCC2(CC1)C(=O)NCN2c1ccccc1)NC(=O)c1cc2ccccc2[nH]1", "remaining activity": "25.8% (active)"},
      {"smiles": "O=C(NCCN1CCC2(CC1)C(=O)NCN2c1ccccc1)c1cc(-c2ccccc2)no1", "remaining activity": "88.3%"},
      {"smiles": "O=C(CCc1ccc(F)cc1)NCCN1CCC2(CC1)C(=O)NCN2c1ccccc1", "remaining activity": "102%"},
      {"smiles": "O=C(NCCN1CCC2(CC1)C(=O)NCN2c1ccc(F)cc1)c1ccc2ccccc2c1", "remaining activity": "34.3% (active)"},
      {"smiles": "O=C(NCCCCCCN1CCC2(CC1)C(=O)NCN2c1ccccc1)c1cnc2ccccc2c1", "remaining activity": "127%"},
      {"smiles": "C[C@@H](CN1CCC2(CC1)C(=O)NCN2c1ccc(F)c(F)c1)NC(=O)c1ccc(F)cc1", "remaining activity": "23.6% (active)"},
      {"smiles": "O=C(CCN1CCC2(CC1)C(=O)NCN2c1ccccc1)Nc1ccc(Cl)cc1", "remaining activity": "183%"}
    ]}
  ]
}
